Source: paper PMC4336329 (PLoS ONE, 2015)
In all, about 310,000 compounds went through this assay and about 2,200 (0.71%) showed an effect of 50% or more. The effect is printed as a negative number. Many of the other results were omitted from the sample, so strong results are more common in it than they were.

Biological target: human ether-à-go-go-related gene (hERG) potassium channel (human, UniProt Q12809)
Experiment: primary screen, population patch clamp on CHO cells stably expressing hERG; higher = less effect of the substance

Chain of human ether-à-go-go-related gene (hERG) potassium channel (Q12809 whole entry, looked up): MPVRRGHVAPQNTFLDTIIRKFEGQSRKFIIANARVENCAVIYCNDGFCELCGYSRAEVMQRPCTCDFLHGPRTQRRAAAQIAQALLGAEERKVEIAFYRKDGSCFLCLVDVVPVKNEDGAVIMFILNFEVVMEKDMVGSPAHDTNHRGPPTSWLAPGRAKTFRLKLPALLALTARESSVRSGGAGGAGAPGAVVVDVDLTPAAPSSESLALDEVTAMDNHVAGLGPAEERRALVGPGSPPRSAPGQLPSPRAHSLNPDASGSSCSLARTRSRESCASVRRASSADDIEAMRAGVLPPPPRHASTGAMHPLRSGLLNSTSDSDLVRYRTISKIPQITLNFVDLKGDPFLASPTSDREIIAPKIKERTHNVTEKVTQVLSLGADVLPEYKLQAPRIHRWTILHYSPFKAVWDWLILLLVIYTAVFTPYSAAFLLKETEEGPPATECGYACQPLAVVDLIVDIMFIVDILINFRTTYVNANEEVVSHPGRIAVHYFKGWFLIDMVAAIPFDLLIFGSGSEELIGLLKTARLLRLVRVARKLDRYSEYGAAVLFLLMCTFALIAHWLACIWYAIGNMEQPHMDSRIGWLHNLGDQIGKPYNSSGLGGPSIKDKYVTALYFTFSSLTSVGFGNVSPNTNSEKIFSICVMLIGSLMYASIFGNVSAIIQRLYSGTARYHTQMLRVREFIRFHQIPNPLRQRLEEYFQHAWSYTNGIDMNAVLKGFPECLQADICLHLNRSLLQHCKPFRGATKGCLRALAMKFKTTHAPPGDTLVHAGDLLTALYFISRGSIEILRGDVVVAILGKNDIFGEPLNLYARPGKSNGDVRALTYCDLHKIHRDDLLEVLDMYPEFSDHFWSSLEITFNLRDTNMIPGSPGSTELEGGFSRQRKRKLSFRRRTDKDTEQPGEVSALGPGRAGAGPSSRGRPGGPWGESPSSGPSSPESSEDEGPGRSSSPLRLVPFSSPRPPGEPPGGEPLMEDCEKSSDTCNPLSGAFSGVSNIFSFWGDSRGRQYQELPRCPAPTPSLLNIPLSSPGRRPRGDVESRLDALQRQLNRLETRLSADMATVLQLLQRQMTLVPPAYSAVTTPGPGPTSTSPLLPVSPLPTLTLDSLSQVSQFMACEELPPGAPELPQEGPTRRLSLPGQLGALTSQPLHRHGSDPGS

Going from `O=C(COc1ccc(Cl)cc1)Nc1ccc(Cl)cn1` to `Cc1cc(C)c2cc(CN(CCO)C(=O)Nc3ccc(Cl)cc3)c(=O)[nH]c2c1`, the “hERG current change (%, negative = inhibition) at 1uM” value rises from -2% to 3.03%.

Going from `COc1ccc(Oc2nc(SC)nc3ccccc23)cc1` to `COCCn1c(SCC(=O)N2CC(=O)Nc3ccccc32)nc2ccccc2c1=O`, the “hERG current change (%, negative = inhibition) at 1uM” value falls from 2.03% to -3.74%.

First: O=C(/C=C/Nc1ccc(F)cc1F)c1cccs1
Second: CC(=O)Nc1ccc(NC(=O)C(C)OC(=O)CNC(=O)c2cccs2)cc1 (stereo not drawn)
The “hERG current change (%, negative = inhibition) at 1uM” value of the first is higher: 18.4% for the first, 12.5% for the second.

Compared with `C[C@H](NC(=O)c1nc[nH]c1C(=O)N[C@@H](CCCCNC(=O)OC(C)(C)C)C(=O)OC(C)(C)C)c1ccccc1`, `CC(C)c1ccc(/C=C(\NC(=O)c2ccccc2)C(=O)NCCCN2CCOCC2)cc1` is lower in “hERG current change (%, negative = inhibition) at 1uM” value: 19.1% for the first, -35.8% for the second.

Compared with `COc1ccc(NC(=S)N2CCN(c3ccc([N+](=O)[O-])cc3)CC2)cc1OC`, `COc1ccc(NC(=O)N2CCN(c3ccc([N+](=O)[O-])cc3)CC2)cc1OC` is higher in “hERG current change (%, negative = inhibition) at 1uM” value: -82.2% for the first, -63.2% for the second.

Going from `COc1cccc(NC(=S)N2CCN(c3ccc([N+](=O)[O-])cc3)CC2)c1` to `O=[N+]([O-])c1ccc(N2CCN(C(=S)Nc3ccc(F)cc3)CC2)cc1`, the “hERG current change (%, negative = inhibition) at 1uM” value falls from -9.45% to -23.8%.

Going from `COc1ccc(NC(=O)N2CCN(c3ccc([N+](=O)[O-])cc3)CC2)cc1` to `COc1ccccc1N1CCN(C(=O)Nc2ccc([N+](=O)[O-])cc2)CC1`, the “hERG current change (%, negative = inhibition) at 1uM” value rises from -14.2% to -10.6%.

First: Cc1ccc(S(=O)(=O)N/N=C/c2cc(Br)c(C)o2)cc1
Second: CCC(=O)Nc1ccc(S(=O)(=O)Nc2cccc(C)c2)cc1OC
The “hERG current change (%, negative = inhibition) at 1uM” value of the first is higher: 8.23% for the first, 6.57% for the second.

Going from `O=C(N/C(=C/c1cn(-c2ccccc2)nc1-c1ccccc1)C(=O)N1CCOCC1)c1ccc(Cl)cc1Cl` to `O=C(NCCN1CCOCC1)/C(=C/c1ccc(Cl)cc1)NC(=O)c1ccccc1`, the “hERG current change (%, negative = inhibition) at 1uM” value falls from 24.2% to -83.1%.

Compared with `Cl.O=S1(=O)N=C(N(CCO)/N=C/c2ccncc2)c2ccccc21`, `S=c1[nH]nc(-c2ccncc2)n1/N=C/c1cccc(Cl)c1` is higher in “hERG current change (%, negative = inhibition) at 1uM” value: 7.58% for the first, 8.7% for the second.

Compared with `CC1CCCCC12NC(=O)N(CC(=O)Nc1ccc(N3CCOCC3)cc1)C2=O` (stereo not drawn), `CC1(C)CC(=O)C(C=NCCN2CCN(CC(=O)Nc3ccc(Cl)cc3)CC2)=C(O)C1` is lower in “hERG current change (%, negative = inhibition) at 1uM” value: 4.35% for the first, 2.52% for the second.

Compared with `CNc1c([N+](=O)[O-])cnn1-c1ccccc1Cl`, `Cc1nn(CC(=O)Nc2c(C)n(C)n(-c3ccccc3)c2=O)c(C)c1[N+](=O)[O-]` is higher in “hERG current change (%, negative = inhibition) at 1uM” value: -13.4% for the first, 8.99% for the second.

Going from `N#Cc1ncc(-c2ccc3c(c2)OCCOCCOCCOCCOCCO3)nc1C#N` to `N#Cc1ncc(-c2ccc3c(c2)OCCOCCOCCOCCO3)nc1C#N`, the “hERG current change (%, negative = inhibition) at 1uM” value rises from -84.8% to -63.6%.

Going from `c1ccn2cc(-c3ccc4c(c3)OCCO4)nc2c1` to `Cc1ccc2nc(-c3ccc4c(c3)OCCO4)cn2c1`, the “hERG current change (%, negative = inhibition) at 1uM” value rises from 4.22% to 15.7%.

Going from `N#CCC(=O)Nc1nc(-c2ccc3c(c2)OCCO3)cs1` to `Cl.Nc1nc(-c2ccc3c(c2)OCCO3)cs1`, the “hERG current change (%, negative = inhibition) at 1uM” value rises from 8.5% to 14.3%.

First: c1cncc(-c2nc(-c3ccc4c(c3)OCCO4)cs2)c1
Second: N#Cc1cncc(-c2ccc3c(c2)OCCOCCOCCOCCOCCO3)n1
The “hERG current change (%, negative = inhibition) at 1uM” value of the first is higher: 9.93% for the first, -95.2% for the second.

Compared with `O=[N+]([O-])c1ccc2c(c1)OCCOCCOCCOCCOCCOCCO2`, `C(=NCCCN1CCOCC1)c1ccc2c(c1)OCO2` is higher in “hERG current change (%, negative = inhibition) at 1uM” value: -32.5% for the first, 16.1% for the second.

Compared with `CC1CCN(C(=O)COC(=O)C23CC4CC(CC(O)(C4)C2)C3)CC1`, `CCOC(=O)C1CCN(C(=O)c2sc3ncnc(N4CCC(C)CC4)c3c2C)CC1` is lower in “hERG current change (%, negative = inhibition) at 1uM” value: 18.8% for the first, -57.3% for the second.

Compared with `CCC(C)(C)n1nnnc1C(c1ccncc1)N1CCC(C)CC1` (stereo not drawn), `CC(C)(C)c1ccc(C(=O)C2CCCN(C3CCC3)C2)cc1` (stereo not drawn) is higher in “hERG current change (%, negative = inhibition) at 1uM” value: -0.168% for the first, 10.7% for the second.

First: CCCn1nc2ccccc2c1P(=O)(N1CCOCC1)N1CCOCC1
Second: Cc1ccc(C(=O)N/C(=C\c2ccccc2)C(=O)NCCN2CCOCC2)cc1
The “hERG current change (%, negative = inhibition) at 1uM” value of the first is higher: -0.888% for the first, -38.7% for the second.

Going from `O=C(NCCc1cccc(Cl)c1)c1cc2ccccc2oc1=O` to `N#Cc1ccc(S(=O)(=O)NCC(=O)OCC(=O)NCCc2ccccc2)cc1`, the “hERG current change (%, negative = inhibition) at 1uM” value rises from 12.5% to 14.7%.

Compared with `O=C1CCCc2c1nn(-c1ccccc1)[n+]2[O-]`, `CCOc1ccc(NC(=S)N2CCC(NC(=O)c3ccccc3)CC2)cc1` is lower in “hERG current change (%, negative = inhibition) at 1uM” value: 6.47% for the first, -3.48% for the second.

Compared with `Cc1nn(CC(=O)Nc2cccnc2)c(=O)c2ccccc12`, `COc1ccc(Cl)cc1N(C)C(=O)CCNC(=O)Cn1cnc2ccccc2c1=O` is higher in “hERG current change (%, negative = inhibition) at 1uM” value: -9.14% for the first, 11.2% for the second.

Compared with `CCOC(=O)CC1C(=O)NCCN1c1nc2c(C)cccn2c(=O)c1/C=C1\SC(=S)N(C(C)CC)C1=O` (stereo not drawn), `CC(C)N(CCn1c(SCC(=O)N2CC(=O)Nc3ccccc32)nc2ccccc2c1=O)C(C)C` is lower in “hERG current change (%, negative = inhibition) at 1uM” value: 9.18% for the first, -72.5% for the second.

Compared with `Cc1c(C(=O)N2CCC(Cc3ccccc3)CC2)sc2ncnc(N3CCC(C)CC3)c12`, `CCOC(=O)C1CCN(C(=O)c2sc3nc(C)nc(N4CCC(C)CC4)c3c2C)CC1` is lower in “hERG current change (%, negative = inhibition) at 1uM” value: 9.72% for the first, -1.96% for the second.

Compared with `COc1ccc2nc(SCC(=O)Nc3ccc(S(=O)(=O)N4CCCC4)cc3)c(C#N)cc2c1`, `Cc1ccc2cc(CN(CCN3CCCC3)C(=O)Nc3ccc(F)cc3)c(=O)[nH]c2c1C` is lower in “hERG current change (%, negative = inhibition) at 1uM” value: -3.01% for the first, -8.93% for the second.

Going from `CN(C)C(=O)c1cc(C(=O)c2ccc(F)cc2C(F)(F)F)c[nH]1` to `O=C(c1ccc(C(F)(F)F)cc1)C1CCCN(C(=O)c2csnn2)C1` (stereo not drawn), the “hERG current change (%, negative = inhibition) at 1uM” value falls from 14.3% to 9.85%.

Compared with `Cc1nn(-c2cccc(Cl)c2)c2c1C(c1ccncc1)C(C#N)=C(N)O2` (stereo not drawn), `Cc1ccc(C)c2[nH]c(=O)c(CN(CCN3CCCC3)C(=O)Nc3cccc(Cl)c3)cc12` is lower in “hERG current change (%, negative = inhibition) at 1uM” value: 5.94% for the first, -35.6% for the second.

First: CCOC(=O)CCCCC(=O)c1[nH]c(=O)[nH]c1CSc1nnc2c3ccccc3n(C(C)C)c2n1
Second: CN(C)CCCn1c(SCC(=O)N2CC(=O)Nc3ccccc32)nc2ccccc2c1=O
The “hERG current change (%, negative = inhibition) at 1uM” value of the first is lower: -0.434% for the first, 9.8% for the second.

Compared with `Cc1cc(Cl)ccc1C(=O)C1CCCN(C2CCSCC2)C1` (stereo not drawn), `O=C(c1ccc(Cl)cc1)C1CCCN(C2CCSCC2)C1` (stereo not drawn) is lower in “hERG current change (%, negative = inhibition) at 1uM” value: -49.3% for the first, -63.4% for the second.

Going from `CN1CCCC(C(=O)c2ccc(Cl)cc2)C1` (stereo not drawn) to `O=C(c1ccc(C(F)(F)F)cc1)C1CCCN(C2CCSCC2)C1` (stereo not drawn), the “hERG current change (%, negative = inhibition) at 1uM” value falls from -2.93% to -64.4%.

Going from `COc1cc(OC)c2ccc(=O)oc2c1C(CCN1CCCC1)c1ccc2c(c1)OCO2` (stereo not drawn) to `COc1cc(O)c(C(CCN2CCOCC2)c2ccc3c(c2)OCO3)c(OC)c1` (stereo not drawn), the “hERG current change (%, negative = inhibition) at 1uM” value falls from -7.33% to -45.7%.

Compared with `CC(C)CCC(CCN1CCCC1)c1ccc2c(c1)OCO2.O=C(O)C(=O)O` (stereo not drawn), `CC(C)CCC(CCN1CCOCC1)c1ccc2c(c1)OCO2.Cl` (stereo not drawn) is higher in “hERG current change (%, negative = inhibition) at 1uM” value: -83.3% for the first, -76.8% for the second.

Compared with `O=C(CCN1CCCCC1)c1ccc2c(c1)OCO2`, `Cc1ccc(C)c2[nH]c(=O)c(CN(CCN3CCCC3)C(=O)Nc3ccc(F)cc3)cc12` is lower in “hERG current change (%, negative = inhibition) at 1uM” value: 10.3% for the first, -76.6% for the second.

Going from `CCOC(=O)c1c(-c2ccc(C)cc2C)csc1NC(=O)CSc1nnnn1C` to `Cc1cc(C)c2cc(CN(CCN3CCCC3)C(=O)Nc3ccc(F)cc3)c(=O)[nH]c2c1`, the “hERG current change (%, negative = inhibition) at 1uM” value falls from -3.8% to -57.9%.

Going from `COc1cc2cc(CN(CCN3CCCC3)C(=O)Nc3ccc(F)cc3)c(=O)[nH]c2cc1OC` to `Cc1ccc(C(=O)N/C(=C\c2ccc(F)cc2)C(=O)NCCN2CCOCC2)cc1`, the “hERG current change (%, negative = inhibition) at 1uM” value falls from 3.06% to -79.1%.

First: C=CCn1c(O)c(C(C)=NCCN2CCCCC2)c(=O)[nH]c1=O
Second: C=CCn1c(SCC(=O)N(CC)C2CCS(=O)(=O)C2)nc2sc3c(c2c1=O)CCC3 (stereo not drawn)
The “hERG current change (%, negative = inhibition) at 1uM” value of the first is higher: 8.8% for the first, -37.5% for the second.

First: CN1CCN(CC#CC(C)(O)C2CC3C=CC2C3)CC1.Cl (stereo not drawn)
Second: CN(C)c1ccc(/C=C(/NC(=O)c2ccccc2)C(=O)NCCN2CCOCC2)cc1
The “hERG current change (%, negative = inhibition) at 1uM” value of the first is lower: 10.8% for the first, 16.1% for the second.

Going from `c1cncc(COC2CCCN(Cc3nc(-c4cccs4)no3)C2)c1` (stereo not drawn) to `Cc1ccc(C(=O)N/C(=C\c2ccco2)C(=O)NCCN2CCOCC2)cc1`, the “hERG current change (%, negative = inhibition) at 1uM” value falls from 15.7% to 5.85%.

First: COc1cc(OC)cc(C(C)=O)c1
Second: COc1ccc(/C=C(\NC(=O)c2ccc(C)cc2)C(=O)NCCN2CCOCC2)cc1
The “hERG current change (%, negative = inhibition) at 1uM” value of the first is higher: 14.7% for the first, -33.3% for the second.

First: Cc1ccc(NC(=O)/C=C/c2ccc([N+](=O)[O-])s2)cc1
Second: Cc1ccc(C(=O)N/C(=C\c2ccc(Cl)cc2)C(=O)NCCN2CCOCC2)cc1
The “hERG current change (%, negative = inhibition) at 1uM” value of the first is higher: 13.2% for the first, -70.6% for the second.

First: Clc1ccc(-c2nnc(NC3=NCCCCC3)o2)cc1
Second: Cc1ccc(C(=O)N/C(=C/c2ccc(C(C)C)cc2)C(=O)NCCCN2CCOCC2)cc1
The “hERG current change (%, negative = inhibition) at 1uM” value of the first is higher: 10% for the first, -22% for the second.

Compared with `CC(C)c1ccc(/C=C(\NC(=O)c2ccccc2)C(=O)NCCN2CCOCC2)cc1`, `O=C(NCCN1CCOCC1)/C(=C/c1ccccc1)NC(=O)c1ccccc1` is higher in “hERG current change (%, negative = inhibition) at 1uM” value: -21.9% for the first, 3.35% for the second.

In the case of `Cc1ccc(C(=O)N/C(=C\c2ccc(C(C)C)cc2)C(=O)NCCCN2CCOCC2)cc1`, the “hERG current change (%, negative = inhibition) at 1uM” value is reported as -61.4%.
